Measurements reported in PubChem BioAssay (NCI).
About 79,000 compounds went through this panel and 15% of them were active in at least one assay; those are over-represented in the sample as a whole. Active and inactive are the calls of the source. Rule as the data show it: active = growth inhibition above about 70%; inactive = the rest. Where a SMILES comes first, the peptide text is derived from it. [ ]: non-standard residue; d: D form. Hiv = CC(C)[C@H](O)C(=O)O

Experiment: NCI Yeast Anticancer Drug Screen. Data for the rad50 strain (AID 155);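 also: 0% = growth of vehicle-only cultures of the same strain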
Settings: S. cerevisiae rad50 strain growth inhibition; at 50.0 µM; stronger effect = higher value
Outline: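 Genetically altered yeast (DNA repair pathway); compound treatment; growth inhibition vs vehicle ctrl.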

Q: With CC(=O)NC(CCCN(Cc1ccccc1)C(=O)NCCCl)C(=O)NCc1ccccc1 (stereo not given) as the compound, how does the growth inhibition read?
A: 13.7% (inactive)

Q: Which growth inhibition does the source give for NC(=O)CNc1ccc(CC2CCOC2=O)cc1 (stereo not given) here?
A: -7.45% (inactive)

Q: With S=C(NNC1=NCCN1)Nc1ccccc1 as the compound, how does the growth inhibition read?
A: -54% (inactive)

Q: For CCOC(=O)C(C)(C)C(O)C(C)C (stereo not given), which growth inhibition is on record?
A: 20.7% (inactive)

Q: With CCOC(=O)[C@H]1Nc2c(cccc2[N+](=O)[O-])[C@H]2OCC[C@@H]12 as the compound, how does the growth inhibition read?
A: -12.8% (inactive)

Q: With CCCCCCCCC(=O)N1CCOCC1 as the compound, how does the growth inhibition read?
A: 17.4% (inactive)

Q: With CC(C)CC1=C(N(C)C)C(=O)C=C(N(C)C)C1=O as the compound, how does the growth inhibition read?
A: -0.35% (inactive)

Q: Which growth inhibition does the source give for CC(=O)OC(C)C(=O)OCCOc1ccccc1 (stereo not given) here?
A: 8.7% (inactive)

Q: With CNC(=O)Nc1ccc(C(=O)O)cc1 as the compound, how does the growth inhibition read?
A: 9.2% (inactive)

Q: With O=C1CC2c3ccccc3C(O)(CC1=O)c1ccccc12 as the compound, how does the growth inhibition read?
A: 16.2% (inactive)

Q: With CCCCC(=O)c1ccc2ccccc2c1O as the compound, how does the growth inhibition read?
A: 6.9% (inactive)

Q: With CC(C)OP(=O)(CCC(=O)C1(O)CCC2C3CCC4=CC(=O)CCC4(C)C3CCC21C)OC(C)C (stereo not given) as the compound, how does the growth inhibition read?
A: 11.4% (inactive)

Q: With CC(C)[C@@H]1OC(=O)[C@@H](C)NC(=O)[C@@H]2CCCN2C1=O (cyclo([Hiv]-Pro-[dA])) as the compound, how does the growth inhibition read?
A: -38.2% (inactive)

Q: Which growth inhibition does the source give for O=C(/C=N\O)Nc1ccccc1O here?
A: 2.6% (inactive)

Q: Which growth inhibition does the source give for Br here?
A: -11.7% (inactive)

Q: With Cc1cn(C2CC(O)C(CO)C2C)c(=O)[nH]c1=O (stereo not given) as the compound, how does the growth inhibition read?
A: -7.45% (inactive)

Q: For O=C(c1ccccc1)N1OCCC1Nc1ccc(Br)cc1 (stereo not given), which growth inhibition is on record?
A: -9.85% (inactive)

Q: With Cc1nc2ccccc2c(=O)n1NC(=O)c1ccccn1 as the compound, how does the growth inhibition read?
A: -6.6% (inactive)

Q: Which growth inhibition does the source give for CCNc1ccc2c(c1)C(=O)c1ccccc1-2 here?
A: 28.9% (inactive)

Q: Which growth inhibition does the source give for COc1ccc2c(c1)CC/C(=C\C1(Sc3ccccc3)CC1)C2O (stereo not given) here?
A: -12.1% (inactive)

Q: Which growth inhibition does the source give for C/C(=N/N=C(N)N)c1cnn(C(=N)N)c1C here?
A: 15.3% (inactive)

Q: Which growth inhibition does the source give for CCCCCCCCCCCCCC#N here?
A: 5.85% (inactive)

Q: For O=S(=O)(c1cccc(C(F)(F)F)c1)N(CCCCCN(S(=O)(=O)c1cccc(C(F)(F)F)c1)S(=O)(=O)c1cccc(C(F)(F)F)c1)S(=O)(=O)c1cccc(C(F)(F)F)c1, which growth inhibition is on record?
A: -12.2% (inactive)

Q: Which growth inhibition does the source give for CCN(CC)CCOC(=O)c1ccc(NC(=O)Nc2ccccc2[N+](=O)[O-])cc1 here?
A: 19.4% (inactive)

Q: Which growth inhibition does the source give for C[N+]1(C)CC2CCC1C2 (stereo not given) here?
A: 1.1% (inactive)

Q: For COc1cc2c(cc1OC)C1c3ccccc3CCCN1CC2 (stereo not given), which growth inhibition is on record?
A: -40.4% (inactive)

Q: For CNc1ccc2c(c1)C(=O)c1ccccc1-2, which growth inhibition is on record?
A: 11.1% (inactive)

Q: For Cc1ccc(N=Nc2c(O)n(C)c(=O)n(C)c2=O)cc1C, which growth inhibition is on record?
A: -8.3% (inactive)

Q: With N#C/C(N)=C(\C#N)NC=NCCO as the compound, how does the growth inhibition read?
A: 5.35% (inactive)

Q: With CCC(CC)CC1CCCCC1O (stereo not given) as the compound, how does the growth inhibition read?
A: -30.7% (inactive)

Q: For C/C(CC(C)(C)C)=N/NS(=O)(=O)c1ccc(C)cc1, which growth inhibition is on record?
A: 7.7% (inactive)

Q: Which growth inhibition does the source give for CCCSc1nc2c(c(=O)n(C)c(=O)n2C)n1C here?
A: 7.85% (inactive)

Q: With COC1CC(OC2CCC3(C)C(=CCC4C3C(OC(C)=O)C(OC(=O)CC(C)C)C3(C)C(C(C)=O)CCC43O)C2)OC(C)C1OC1CC(OC)C(OC2CC(OC)C(OC3OC(C)C(OC4OC(CO)C(O)C(O)C4O)C(OC)C3O)C(C)O2)C(C)O1 (stereo not given) as the compound, how does the growth inhibition read?
A: 2.4% (inactive)

Q: For CN(C)CCNS(=O)(=O)N(C)C, which growth inhibition is on record?
A: -25.1% (inactive)

Q: Which growth inhibition does the source give for CC1=C(C(=O)Nc2ccccc2C)C(c2ccc(C3C(C(=O)Nc4ccccc4C)=CNC=C3C(=O)Nc3ccccc3C)cc2)C(C(=O)Nc2ccccc2C)=C(C)N1 here?
A: 29.3% (inactive)

Q: For CCOC(=O)NCc1ccccc1, which growth inhibition is on record?
A: 19% (inactive)

Q: For Nc1nc(-c2ccccc2)nc(N)c1C=O, which growth inhibition is on record?
A: -21.8% (inactive)

Q: For O=C1C2CC3CC(C2)CC1C3, which growth inhibition is on record?
A: 15.1% (inactive)

Q: For CC1=Nc2c([nH]c(=S)[nH]c2=O)NC(c2c(Cl)cccc2Cl)C1 (stereo not given), which growth inhibition is on record?
A: 3.9% (inactive)

Q: For COc1cc2c(c(OC)c1OC)-c1cccc(=O)cc1C(NC(C)=O)CC2 (stereo not given), which growth inhibition is on record?
A: -3.65% (inactive)

Experiment: NCI Yeast Anticancer Drug Screen. Data for the mec2-1 strain (AID 157)
Settings: S. cerevisiae mec2-1 strain, at 50.0 µM, stronger effect = higher value
Outline: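 Strain: mec2-1 (DNA repair/cell cycle alteration). Compound exposure, then growth measured; inhibition expressed relative to vehicle.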

Q: With CC(=O)NC(CCCN(Cc1ccccc1)C(=O)NCCCl)C(=O)NCc1ccccc1 (stereo not given) as the compound, how does the growth inhibition read?
A: -25.5% (inactive)

Q: Which growth inhibition does the source give for NC(=O)CNc1ccc(CC2CCOC2=O)cc1 (stereo not given) here?
A: -18.9% (inactive)

Q: For S=C(NNC1=NCCN1)Nc1ccccc1, which growth inhibition is on record?
A: -19.9% (inactive)

Q: Which growth inhibition does the source give for CCOC(=O)C(C)(C)C(O)C(C)C (stereo not given) here?
A: -18.8% (inactive)

Q: Which growth inhibition does the source give for CCOC(=O)[C@H]1Nc2c(cccc2[N+](=O)[O-])[C@H]2OCC[C@@H]12 here?
A: -22.3% (inactive)

Q: With CCCCCCCCC(=O)N1CCOCC1 as the compound, how does the growth inhibition read?
A: 7.15% (inactive)

Q: Which growth inhibition does the source give for CC(C)CC1=C(N(C)C)C(=O)C=C(N(C)C)C1=O here?
A: -9.4% (inactive)

Q: Which growth inhibition does the source give for CC(=O)OC(C)C(=O)OCCOc1ccccc1 (stereo not given) here?
A: -12% (inactive)

Q: For CNC(=O)Nc1ccc(C(=O)O)cc1, which growth inhibition is on record?
A: 4.35% (inactive)

Q: With O=C1CC2c3ccccc3C(O)(CC1=O)c1ccccc12 as the compound, how does the growth inhibition read?
A: 6.7% (inactive)

Q: Which growth inhibition does the source give for CCCCC(=O)c1ccc2ccccc2c1O here?
A: -6.35% (inactive)

Q: With CC(C)OP(=O)(CCC(=O)C1(O)CCC2C3CCC4=CC(=O)CCC4(C)C3CCC21C)OC(C)C (stereo not given) as the compound, how does the growth inhibition read?
A: 4.25% (inactive)

Q: For CC(C)[C@@H]1OC(=O)[C@@H](C)NC(=O)[C@@H]2CCCN2C1=O (cyclo([Hiv]-Pro-[dA])), which growth inhibition is on record?
A: -6.75% (inactive)

Q: Which growth inhibition does the source give for O=C(/C=N\O)Nc1ccccc1O here?
A: 4.3% (inactive)

Q: For Br, which growth inhibition is on record?
A: -33.1% (inactive)

Q: Which growth inhibition does the source give for Cc1cn(C2CC(O)C(CO)C2C)c(=O)[nH]c1=O (stereo not given) here?
A: -11.8% (inactive)

Q: With O=C(c1ccccc1)N1OCCC1Nc1ccc(Br)cc1 (stereo not given) as the compound, how does the growth inhibition read?
A: -7.45% (inactive)

Q: With Cc1nc2ccccc2c(=O)n1NC(=O)c1ccccn1 as the compound, how does the growth inhibition read?
A: -10% (inactive)

Q: Which growth inhibition does the source give for CCNc1ccc2c(c1)C(=O)c1ccccc1-2 here?
A: 7.5% (inactive)

Q: Which growth inhibition does the source give for COc1ccc2c(c1)CC/C(=C\C1(Sc3ccccc3)CC1)C2O (stereo not given) here?
A: -3.35% (inactive)

Q: For C/C(=N/N=C(N)N)c1cnn(C(=N)N)c1C, which growth inhibition is on record?
A: 13.3% (inactive)

Q: For CCCCCCCCCCCCCC#N, which growth inhibition is on record?
A: -3.55% (inactive)

Q: Which growth inhibition does the source give for O=S(=O)(c1cccc(C(F)(F)F)c1)N(CCCCCN(S(=O)(=O)c1cccc(C(F)(F)F)c1)S(=O)(=O)c1cccc(C(F)(F)F)c1)S(=O)(=O)c1cccc(C(F)(F)F)c1 here?
A: 2.95% (inactive)

Q: With CCN(CC)CCOC(=O)c1ccc(NC(=O)Nc2ccccc2[N+](=O)[O-])cc1 as the compound, how does the growth inhibition read?
A: 5.5% (inactive)

Q: Which growth inhibition does the source give for C[N+]1(C)CC2CCC1C2 (stereo not given) here?
A: 16.1% (inactive)

Q: Which growth inhibition does the source give for COc1cc2c(cc1OC)C1c3ccccc3CCCN1CC2 (stereo not given) here?
A: -4.5% (inactive)

Q: With CNc1ccc2c(c1)C(=O)c1ccccc1-2 as the compound, how does the growth inhibition read?
A: 14.4% (inactive)

Q: Which growth inhibition does the source give for Cc1ccc(N=Nc2c(O)n(C)c(=O)n(C)c2=O)cc1C here?
A: -5.7% (inactive)

Q: With N#C/C(N)=C(\C#N)NC=NCCO as the compound, how does the growth inhibition read?
A: 7.75% (inactive)

Q: With CCC(CC)CC1CCCCC1O (stereo not given) as the compound, how does the growth inhibition read?
A: -44% (inactive)

Q: Which growth inhibition does the source give for C/C(CC(C)(C)C)=N/NS(=O)(=O)c1ccc(C)cc1 here?
A: -1.6% (inactive)

Q: With CCCSc1nc2c(c(=O)n(C)c(=O)n2C)n1C as the compound, how does the growth inhibition read?
A: 15.2% (inactive)

Q: Which growth inhibition does the source give for COC1CC(OC2CCC3(C)C(=CCC4C3C(OC(C)=O)C(OC(=O)CC(C)C)C3(C)C(C(C)=O)CCC43O)C2)OC(C)C1OC1CC(OC)C(OC2CC(OC)C(OC3OC(C)C(OC4OC(CO)C(O)C(O)C4O)C(OC)C3O)C(C)O2)C(C)O1 (stereo not given) here?
A: 5.2% (inactive)

Q: With CN(C)CCNS(=O)(=O)N(C)C as the compound, how does the growth inhibition read?
A: -25.1% (inactive)

Q: With CC1=C(C(=O)Nc2ccccc2C)C(c2ccc(C3C(C(=O)Nc4ccccc4C)=CNC=C3C(=O)Nc3ccccc3C)cc2)C(C(=O)Nc2ccccc2C)=C(C)N1 as the compound, how does the growth inhibition read?
A: 44.8% (inactive)

Q: For CCOC(=O)NCc1ccccc1, which growth inhibition is on record?
A: 8.7% (inactive)

Q: Which growth inhibition does the source give for Nc1nc(-c2ccccc2)nc(N)c1C=O here?
A: -21.9% (inactive)

Q: With O=C1C2CC3CC(C2)CC1C3 as the compound, how does the growth inhibition read?
A: -4.5% (inactive)

Q: With CC1=Nc2c([nH]c(=S)[nH]c2=O)NC(c2c(Cl)cccc2Cl)C1 (stereo not given) as the compound, how does the growth inhibition read?
A: 11.6% (inactive)

Q: For COc1cc2c(c(OC)c1OC)-c1cccc(=O)cc1C(NC(C)=O)CC2 (stereo not given), which growth inhibition is on record?
A: -14.2% (inactive)
